Values joined by “and” are separate entries in the source; they are usually repeats but may differ in a detail not shown here. Identical values can stand only once. In all, about 16,000 compounds went through this assay and about 5,700 (36%) were called active. Inconclusive results (about 24%) are left out. The list shows a part of the results. Unmarked numbers belong to inactive results. Calls come from the whole dose curve; as a rule, active = well fitted curve in the direction sought with a large enough effect; inconclusive = small, poorly fitted or top-dose-only effect, or effect the other way; inactive = no such curve, though single readings can be large or run the other way.
Target: Cytochrome P450 1A2 (Homo sapiens) (UniProt P05177)
Sequence (P05177 whole entry, looked up): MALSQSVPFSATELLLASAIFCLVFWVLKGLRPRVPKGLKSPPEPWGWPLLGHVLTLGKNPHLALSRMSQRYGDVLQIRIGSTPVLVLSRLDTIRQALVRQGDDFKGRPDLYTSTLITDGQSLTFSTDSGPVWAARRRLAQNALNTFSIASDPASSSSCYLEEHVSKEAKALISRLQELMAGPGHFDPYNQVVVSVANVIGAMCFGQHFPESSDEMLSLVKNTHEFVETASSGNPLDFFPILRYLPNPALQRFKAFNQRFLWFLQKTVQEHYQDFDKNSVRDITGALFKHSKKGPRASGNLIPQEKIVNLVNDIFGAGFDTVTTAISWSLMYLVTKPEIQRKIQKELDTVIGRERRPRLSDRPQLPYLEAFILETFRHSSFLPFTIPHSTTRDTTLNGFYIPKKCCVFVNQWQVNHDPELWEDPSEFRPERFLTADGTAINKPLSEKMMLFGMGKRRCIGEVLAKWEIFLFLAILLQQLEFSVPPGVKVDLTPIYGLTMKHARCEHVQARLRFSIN
Assay: Cytochrome panel assay with activity outcomes
Conditions: recombinant CYP, pro-luciferin dealkylation, luminescence, p450-cyp1a2; series mostly up to 57.1 µM
% is set by controls: 0 for no effect and ±100 for the full control effect.

SMILES | AC50 | activity, negative = inhibition
CCOC(=O)[C@H](CCc1ccccc1)N[C@@H](C)C(=O)N1CCC[C@H]1C(=O)O | inactive | –
Clc1ccc(COn2c(-c3ccccc3)nc3ccccc32)cc1 | 1.58 µM (active) | –
COc1ccc(O[C@H]2C=C[C@@H](c3ccccc3)O[C@H]2COC(=O)CC/C(C)=N\O[C@@H](C)c2cn([C@H]3COC[C@H]3O)nn2)cc1 | – | -4.14% [at 11.4 µM]
O=C(N/C(=C\c1cccs1)C(=O)N1CCCCCC1)c1ccccc1 | inactive | –
O=c1ncn(-c2ccccc2F)c2ncccc12 | inactive | –
CC(=O)NCCC(=O)Nc1sc2c(c1-c1nc3ccccc3[nH]1)CCCC2 | 7.08 µM (active) | –
CO[C@H]1COC(=O)C/C=C\[C@@H](C)COC(=O)[C@H]2CCCN2C(=O)C/C=C\[C@H]1C | – | 4.01% [at 11.4 µM]
CCOC(=O)N1N=C(c2ccccc2)CC1(O)C(F)(F)F (stereo not drawn) | 15.8 µM (active) | –
Cc1cc(Oc2ccccc2)nc(-c2ccccc2)n1 | 1.58 µM (active) | –
CN(C)c1ccc(-c2cc(NCc3cccnc3)ncn2)cc1 | 0.398 µM (active) | –
O=c1c(-c2ccc(F)cc2)nc2cnc(N3CCOCC3)nc2n1C[C@H]1CCCO1 | 1.58 µM (active) | –
Nc1ccc(Sc2cnn(-c3ccccc3)c(=O)c2Cl)cc1 | 5.01 µM (active) | –
O=C(O)C1=CCNCC1 | inactive | –
c1ccc(C(c2ccccc2)N2CC[C@@]3(CCCNC3)C2)cc1 | inactive | –
COC(=O)N1CCC2(CC1)CN(C(=O)Nc1cccc(F)c1)C2 | inactive | –
CCCc1cc2c(n1Cc1cc(F)cc(F)c1)C(C)C1CN(C(=O)c3ccccc3)C(C)(C(=O)OC)C21 (stereo not drawn) | inactive | –
O=C(N/N=C/c1ccc(OCc2ccccc2)cc1)c1cccs1 | 3.16 µM (active) | –
COc1cccc(/C=N/NC(=O)CO/N=C(\C)c2cccs2)c1OC | 1.41 µM (active) | –
O=C(Nc1nnc(CCS(=O)(=O)c2ccc(Br)cc2)s1)c1ccc([N+](=O)[O-])cc1 | inactive | –
C=C1CC[C@H](O)C/C1=C/C=C1\CCC[C@]2(C)[C@H]1CC[C@H]2[C@@H](C)/C=C\[C@@H](C)C(C)C | inactive | –
COc1ccc2c(c1)Cc1cc(N=[N+]([O-])c3ccc4c(c3)Cc3cc(OC)ccc3-4)ccc1-2 | 1.58 µM (active) | –
CCN(CC)CC[n+]1ccc2c(C)c3[nH]c4ccc(O)cc4c3c(C)c2c1 | 3.16 µM (active) | –
COc1cccc(NC(=O)COC(=O)c2c3c(nc4ccccc24)CCC(C)C3)c1 (stereo not drawn) | 2.51 µM (active) | –
COCCn1c(=O)c(-c2ccc(Cl)cc2)nc2cncnc21 | 0.2 µM (active) | –

SMILES | AC50 | activity, negative = inhibition
CCCCC/C=C\C[C@H](O)/C=C\c1cccc(C[C@H](O)CCCCO)n1 | inactive | –
CN(CC(=O)O)Cc1c[nH]c2ccccc12 | – | -14.8% [at 11.4 µM]
O=C(CN1C(=O)c2ccccc2S1(=O)=O)Nc1ccccc1 | inactive | –
NC(=O)c1cc[n+](CC2=C(C(=O)O)N3C(=O)[C@@H](NC(=O)[C@H](c4ccccc4)S(=O)(=O)[O-])[C@@H]3SC2)cc1 | inactive | –
COc1ncc2nc(C)c(=O)n(-c3ccccc3)c2n1 | 5.01 µM (active) | –
O=C(Nc1ccccc1C(=O)Nc1ccc2c(c1)OCO2)c1ccco1 | 8.91 µM (active) | –
CC[C@@]12CCCN3CCc4c(n(c5ccccc45)C(=O)C1)[C@H]32 | – | -9.85% [at 2.29 µM]
CCCSc1nnc(CSc2nc3nc(C)cc(C)n3n2)o1 | inactive | –
Cc1nn2c3c(cnc2c1-c1ccccc1)C(=O)CC(c1ccccc1)C3 (stereo not drawn) | 3.16 µM (active) | –
S=C(Nc1ccccc1)Nc1ccc(OCc2ccccc2)cc1 | 5.62 µM (active) | –
CCCCC(=O)Nc1ccc(C(=O)NNC(=O)CCc2ccccc2)cc1 | inactive | –
Cc1noc(C)c1C(=O)N1CCC2(CCN(Cc3ccccc3)CC2)CC1 | inactive | –
COc1cccc(/C=c2/s/c(=C(\C#N)C(=O)N3CCOCC3)n(-c3ccccc3)c2=O)c1 | inactive | –
CCOC(=O)N1CCN(S(=O)(=O)c2ccc3[nH]cc(C(=O)O)c(=O)c3c2)CC1 | inactive | –
CCOC(=O)c1cc(NC(=O)c2ccc(OC)cc2)c(=O)oc1-c1ccccc1 | inactive | –
CC(C)CNC(=O)c1ccc(COc2ccc(Cl)cc2Cl)o1 | 14.1 µM (active) | –
O=C(O)/C=C\C(=O)Nc1cccc2c1-c1ccccc1C2=O | 2.51 µM (active) | –
COc1ccc(CNc2nc(-c3cccc(C#N)c3)nc3ccccc23)c(OC)c1 | 2.51 µM (active) | –
CCN(CC)CC#CCC(C)(c1ccccc1)c1ccccc1 | inactive | –
CN1CC(c2ccccc2)C2(COc3ccccc3C2=O)C12C(=O)Nc1ccccc12 (stereo not drawn) | inactive | –
CCCNC(=O)OC[C@@H]1O[C@H](CCO/N=C(\C)CCN2CCc3nc(CC)c(CC)cc3C2)C=C[C@@H]1Oc1ccc(OC)cc1 | – | -0.5% [at 11.4 µM]
COCCn1c(=O)c(-c2cccc(F)c2)nc2cncnc21 | 2 µM (active) | –
COCC(=O)N1CCC2(CC1)CCN(C(=O)Nc1ccc(OC)cc1)CC2 | inactive | –
COc1ccccc1NC(=S)NC(=O)c1ccc(-c2ccc(Cl)cc2)o1 | 2.82 µM (active) | –

SMILES | AC50 | activity, negative = inhibition
CN1C(=C2C(=O)OC(C)(C)OC2=O)Sc2ccccc21 | 11.2 µM (active) | –
COc1cccc([C@H]2Oc3ccc(OC)cc3/C(=N\O[C@@H](C)c3cn([C@H](CO)Cc4ccccc4)nn3)[C@@H]2O)c1 | – | -7.2% [at 11.4 µM] and -11.9% [at 11.4 µM]
CCC(=O)O[C@@]1(C(=O)CCl)[C@@H](C)C[C@@H]2[C@H]3CCC4=CC(=O)C=C[C@@]4(C)[C@]3(F)[C@@H](O)C[C@@]21C | inactive | –
CC(C)(C)Nc1nc(N2CCCC2)nc(N2CCCC2)n1 | 0.631 µM (active) | –
CSc1nc2n(n1)C(c1cccc(F)c1)C(C(=O)Nc1ccc(C)cc1C)=C(C)N2 (stereo not drawn) | inactive | –
CN1CCN(c2ncc3nc(CCc4ccccc4)c(=O)n(C)c3n2)CC1 | 12.6 µM (active) | –
Cc1sc(NC(=O)c2ccc(OCC(C)C)cc2)c(C(N)=O)c1-c1ccc(Cl)cc1Cl | inactive | –
CCN(CC)C(=O)c1sc2[nH]c(=S)n(-c3ccccc3)c(=O)c2c1C | inactive | –
COc1ccc2[nH]cc(CCNc3ncncc3-c3ccccc3C(F)(F)F)c2c1 | 10 µM (active) | –
CC(=O)N[C@@H](C(=O)O)C(C)(C)SN=O | inactive | –
O=c1[nH]c2cc(Br)cnc2nc1/C=C(\O)c1ccc(F)cc1 | 0.398 µM (active) | –
O=C(c1cc(C(F)(F)F)cc(C(F)(F)F)c1)N1CCC2(CCN(Cc3nccs3)CC2)CC1 | inactive | –
CN(C)c1ncc2nc(CCc3ccccc3)c(=O)n(Cc3ccc(F)cc3)c2n1 | 10 µM (active) | –
CNCCc1ccccn1 | inactive | –
C#CCOCCCC(=O)O | – | -1.25% [at 11.4 µM]
CN(/C=C/C(=O)C(F)(F)F)Cc1ccccc1 | inactive | –
O=c1oc2c(CN3CCOCC3)c(O)ccc2c2ccccc12 | 1.26 µM (active) | –
O=C(O)[C@@H]1[C@@H](C(=O)NCc2cccnc2)[C@@H]2C=C[C@@H]1O2 | – | -0.421% [at 2.29 µM]
CCCC(=O)N=C1SC2CS(=O)(=O)CC2N1c1ccc(CC)cc1 (stereo not drawn) | inactive | –
COC(=O)[C@@]1(Cc2ccccc2)[C@H]2c3cc(C(=O)N4CCCC4)n(Cc4ccccn4)c3C[C@H]2CN1C(=O)c1ccccc1 | inactive | –
O=C(O)c1c[nH]c2cc(OCc3ccccc3)ccc2c1=O | – | -19.1% [at 11.4 µM]
Cc1nc2nc(-c3ccc(Cl)cc3)nn2c(C)c1Cl | 0.562 µM (active) | –
N=c1sc2ccccc2n1CCS (tested in a mixture with another compound) | 1 µM (active) | –
Cc1noc(N)c1C(=O)Nc1ccc(F)cc1 | 8.91 µM (active) | –

SMILES | AC50 | activity, negative = inhibition
Nc1nnc(C(c2ccccc2)c2ccccc2)s1 | inactive | –
CCOC(=O)CSc1cc(=O)n(C)c2cc(Cl)ccc12 | 1.26 µM (active) | –
NS(=O)(=O)Cc1noc2ccccc12 | inactive | –
O=C(O)[C@@H]1[C@@H](C(=O)NCc2ccncc2)[C@@H]2C=C[C@@H]1O2 | 5.01 µM (active) | –
O=C(c1csnn1)N1CCC[C@@]2(CCN(c3ccncc3)C2)C1 | inactive | –
C[n+]1ccccc1/C=N\O | inactive | –
COC(=O)[C@@H]1C[C@H]1[C@@H](NC(=O)c1cc(C)nn1C)c1ccccc1 | 15.8 µM (active) | –
Cc1cccc(CNc2ccnc(-c3ccccc3C(F)(F)F)n2)c1 | 6.31 µM (active) | –
CCn1nnnc1SCC(=O)c1ccc2c(c1)OCCO2 | 8.91 µM (active) | –
CCC(=S)/C=C1\Sc2ccc3ccccc3c2N1CCCS(=O)(=O)O | inactive | –
COCCn1c(=O)c(CCc2ccccc2)nc2cncnc21 | 10 µM (active) | –
COc1ccc(/C=N/NC(=O)CCc2ccccc2)cc1O | 25.1 µM (active) | –
Cc1cnc(CNc2ncncc2-c2ccccc2CN(C)C)cn1 | 12.6 µM (active) | –
CCC(=O)NCc1c(Cl)cccc1-n1cccc1 | 14.1 µM (active) | –
Nc1ncnc2c1ncn2[C@@H]1CCCO1 | inactive | –
O=C1CCCC=C1[C@@H](O)C1CCCCC1 | – | -1.29% [at 11.4 µM]
O[C@@](CCN1CCCCC1)(c1ccccc1)C1CCCCC1 | inactive | –
COc1ccc(NC(=O)N2CC3(CCN(C(=O)c4ccco4)CC3)C2)cc1 | inactive | –
CCC[C@@H]1O[C@@H]2C[C@@H]3[C@H]4CCC5=CC(=O)C=C[C@@]5(C)[C@H]4[C@H](O)C[C@@]3(C)[C@@]2(C(=O)CO)O1 | inactive | –
COc1ccc(NC(=O)c2cc(C(C)C)on2)cc1OC | 15.8 µM (active) | –
c1cn(-c2ccnc(-c3ccc4c(c3)OCO4)n2)cn1 | 0.0251 µM (active) | –
